# Experimental data published in PubChem BioAssay AID540299 (ICCB-Longwood Screening Facility, Harvard Medical School, 2011).
# The whole screen tested about 100,000 compounds, of which about 440 (0.44%) were called active. Rule as the data show it: active = inhibition above about 21% (passing the limit was not always enough); inactive = the rest. The entries come from a sample that favours actives as a whole.
# Target: 1,4-dihydroxy-2-naphthoyl-CoA synthase (Mycobacterium tuberculosis (strain ATCC 25618 / H37Rv)) (UniProt P9WNP5)
# Assay: M. tuberculosis MenB inhibitors, primary screen, biochemical, absorbance (AID 540299)
# Settings: MenB enzyme assay, absorbance read-out; active compounds read high; concentration not given here
# Chain of 1,4-dihydroxy-2-naphthoyl-CoA synthase (Mycobacterium tuberculosis (strain ATCC 25618 / H37Rv)) (P9WNP5 whole entry, looked up): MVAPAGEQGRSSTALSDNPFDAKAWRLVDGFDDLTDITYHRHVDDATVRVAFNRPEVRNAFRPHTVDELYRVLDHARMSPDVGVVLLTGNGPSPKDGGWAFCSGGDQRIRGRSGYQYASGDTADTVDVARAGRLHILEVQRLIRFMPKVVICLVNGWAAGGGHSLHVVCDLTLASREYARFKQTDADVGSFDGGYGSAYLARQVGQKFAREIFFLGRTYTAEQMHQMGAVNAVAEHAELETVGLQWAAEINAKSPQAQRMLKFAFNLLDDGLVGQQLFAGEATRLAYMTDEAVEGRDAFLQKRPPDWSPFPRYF
row,SMILES,inhibition
1,CC(c1ccccc1)n1cnc2c(oc3ccccc32)c1=O (stereo unspecified),7.36% (inactive)
2,COc1ccc2c(CC(=O)OCC(=O)Nc3c(C)n(C)n(-c4ccccc4)c3=O)coc2c1,-0.895% (inactive)
3,CCOC(=O)N1CCC(NC(=O)Cn2nc(Cc3cccnc3)c3ccccc3c2=O)CC1,13.3% (inactive)
4,COc1ccc(-c2noc(CNC3CCCCC3)n2)cc1,-2.19% (inactive)
5,O=C(NCc1ccco1)OCC(F)(F)F,8.37% (inactive)
6,Cc1ccc(Cn2c(=O)c3ccccc3n3c(SCC(=O)N(C(C)C)C(C)C)nnc23)cc1,-3.38% (inactive)
7,Cc1cccc(C(=O)Nc2ccc(NC(=O)c3ccco3)cc2)c1,-25.7% (inactive)
8,CN(Cn1nc(Nc2ccccc2F)sc1=S)C1CCCCC1,4.42% (inactive)
9,CCN(c1ccccc1)S(=O)(=O)c1ccc(Sc2nnc(-c3cccs3)n2CC2CCCO2)nc1 (stereo unspecified),-29.5% (inactive)
10,Cc1oc(-c2ccc(Cl)cc2)nc1CSCC(=O)N1CCc2ccccc21,8.32% (inactive)
11,CN1C(=O)CS/C1=C\C(=O)c1cccs1,-16.1% (inactive)
12,O=C1C2N=NN(CC(=O)N(c3ccccc3)c3ccccc3)C2C(=O)N1c1ccc(Cl)cc1 (stereo unspecified),-6.55% (inactive)
13,CCC(=O)c1c(O)ccc2c(C)cc(=O)oc12,2.91% (inactive)
14,CC1CC(Nc2ncnc3c2cnn3C)CC(C)(C)C1 (stereo unspecified),-4.06% (inactive)
15,O=C(O)C1C2C=CC(O2)C1C(=O)NCCc1cccc(Cl)c1 (stereo unspecified),-14.4% (inactive)
16,Oc1ccc(-c2cccc(-c3ccc(O)cc3)c2)cc1,-21.5% (inactive)
17,COc1nc2nonc2nc1OC,26.7% (inactive)
18,CCOC(=O)CN1CCC(n2nnc3cc(C(F)(F)F)ccc32)CC1,40.1% (active)
19,O=C(Cn1cc(C(F)(F)F)ccc1=O)Nc1ccc(S(=O)(=O)N2CCCC2)cc1,17% (inactive)
20,CN1C(=O)c2cccc(NC(=O)c3ccccc3)c2C1=O,-46.4% (inactive)
21,CN1C(C(=O)NC2CCCC2)=CC(c2cccs2)=NS1(=O)=O,-18.8% (inactive)
22,Fc1ccc(CNCc2ccccn2)cc1,-6.84% (inactive)

row,SMILES,inhibition
1,COc1cc(C)cc(CN2CCN(S(=O)(=O)c3ccccc3C#N)CC2)c1O,-41.6% (inactive)
2,O/N=C(/c1ccccc1)c1ccccn1,17.8% (inactive)
3,COc1cc(C(=O)N2CCC(n3nnc4cc(F)ccc43)CC2)cc(OC)c1OC,-27.8% (inactive)
4,NS(=O)(=O)c1ccc(NC(=O)Cc2ccccc2F)cc1,-21.5% (inactive)
5,S=C(NC1CCCCC1)NN1CCOCC1,-1.62% (inactive)
6,O=C1Nc2ccccc2S/C1=C\C(=O)N1CCc2ccccc2C1,-6.55% (inactive)
7,COc1ccccc1COCC(O)CN1CCC(=O)CC1 (stereo unspecified),-22.7% (inactive)
8,COc1ccc(N(CCC#N)S(=O)(=O)c2ccc(Cl)cc2)cc1,34.8% (active)
9,CS(=O)(=O)Cc1ccccc1,28.2% (active)
10,Cc1nc2ccc(NC(=O)CC(C)(C)C)cc2s1,-7.18% (inactive)
11,Oc1ccc(SSc2ccc(O)cc2)cc1,40.7% (active)
12,COc1ccc(C(=O)NNc2nnc(C(C)(C)C)c(=O)n2N)cc1,1.4% (inactive)
13,O=C(O)/C(=C/C(=O)c1ccccc1)Nc1ccc(OC(F)(F)F)cc1,32.1% (active)
14,N#CCSc1ccccc1NC(=O)CN1CCc2sccc2C1c1cccs1 (stereo unspecified),-20.8% (inactive)
15,CCn1c(SCc2cc(=O)n3ccsc3n2)nnc1-c1cccs1,9.46% (inactive)
16,CN1C(=O)C(S(=O)(=O)c2ccccc2)C2CC1(C)Oc1ccccc12 (stereo unspecified),11.3% (inactive)
17,O=C(Nc1ccccc1C(=O)N1CCCC1)Oc1ccccc1,3.13% (inactive)
18,CCCCC#Cc1cncc(C(=O)O)c1,-22.8% (inactive)
19,CC(C)(C)c1ccc(OCc2nnc(SCC(N)=O)n2-c2ccccc2)cc1,-20.4% (inactive)
20,CCN(CC)c1ccc2cc(C(N)=O)/c(=N\NC(=O)c3ccccc3)oc2c1,-13.9% (inactive)
21,C=COc1ccc(N)cc1,-24.2% (inactive)
22,Cc1noc2nc(C(F)(F)F)cc(C(F)(F)F)c12,-1.29% (inactive)

row,SMILES,inhibition
1,O=C(c1nc(-c2ccc(Cl)cc2)n2c1CCCCC2)N1CCCCCC1,-18.8% (inactive)
2,O=C(CN1CCCCC1)N1N=C(c2cccs2)CC1c1ccc(O)cc1 (stereo unspecified),-15.9% (inactive)
3,CCOC(=O)c1ccc(NC(=O)C(CC)Sc2nnc(C)n3c2cc2occc23)cc1 (stereo unspecified),-38.3% (inactive)
4,N#CSc1ccc(N)c(Br)c1,24.6% (active)
5,Cc1ccc2c(c1)cc(CN(Cc1ccco1)C(=O)c1ccccc1)c1nnnn12,32.8% (active)
6,COC(=O)Cc1cnc(NC(=O)CSc2nc(C(C)C)cc(=O)[nH]2)s1,-54% (inactive)
7,C=CCN(CC=C)C(=O)CSc1nnnn1-c1ccc(C)cc1C,-1.92% (inactive)
8,Cc1cc(C)nc(SCC(=O)N2CCCC2c2cccs2)n1 (stereo unspecified),-1.45% (inactive)
9,Cn1nnc(C(O)CNCc2ccc(F)cc2)n1 (stereo unspecified),29.6% (active)
10,CCSc1nnc(C2CCN(CC(=O)Nc3ccc(N4CCCCCC4)cc3)CC2)n1C,-53.3% (inactive)
11,Cc1ccc(NC(=O)CN2CCc3ccccc32)cc1C,-19.3% (inactive)
12,N#CC(C#N)=Cc1ccc(OC(=O)c2cccs2)cc1,0.71% (inactive)
13,COc1ccc(OCCNS(=O)(=O)Cc2ccccc2)cc1,-18.2% (inactive)
14,O=C(NCCc1ccccc1)Nc1ccccc1,8.56% (inactive)
15,O=S(=O)(/C=C/c1ccccc1)N1CCN(CCc2ccncc2)CC1,-2.97% (inactive)
16,Cc1ccc(NC(=O)CC(C)S(=O)(=O)c2ccc3c(c2)SCC(=O)N3)cc1 (stereo unspecified),-27.7% (inactive)
17,CCN1C(=O)C2(Sc3ccccc3C2=O)C(=O)N(CC)C1=S,-6.71% (inactive)
18,Cc1c(/C=C(\C#N)C(=O)Nc2nccs2)cc(C#N)n1C,0.38% (inactive)
19,C=CCn1c(=NC(C)=O)sc2cc(F)ccc21,-10.2% (inactive)
20,CCN(CC)CCn1c2ccccc2c2nc3cc(C(=O)O)ccc3nc21,-8.07% (inactive)
21,Cn1c(=N)n(CC(=O)C23CC4CC(CC(C4)C2)C3)c2ccccc21,-12% (inactive)
22,COC(=O)c1ccccc1NC(=O)C1CCN(S(=O)(=O)c2ccc(OC)c(OC)c2)CC1,-4.4% (inactive)
